Results on 8 compounds are retold here after PubChem BioAssay.

Values joined by “and” are separate entries in the source; they are usually repeats but may differ in a detail not shown here. Equal entries are not always repeated. Active and inactive are the calls of the source.

A short description of experiment [1]: E. coli DRC41 culture turbidity changes, primary screen, E. coli filamentation inducer project, strain DRC41, OD650, 48 h (AID 1152).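 Also: E. coli MC1000 strain DRC41 lacking acrAB efflux pump and sulA.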 To be noted: E. coli DRC41 (acrAB sulA), higher = more signal, called active from +8 up or from −8 down.
Experiment [2] in a line: small-molecule binders of probe aLefty1, primary screen, biochemical, small-molecule microarray, 635/667 nm fluorescence (AID 1153).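 Also: score merges spot fluorescence with signal-to-noise ratio from the scanned slide images.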 Particulars: higher = more signal.
Experiment [3] in a line: PSAC antagonists in infected red cells, primary screen, cell-based, P. falciparum Indochina, OD700, 1 h (AID 1154). To be noted: P. falciparum Indochina infected RBC osmotic lysis, higher = more signal, called active from +8 up or from −8 down.
Experiment [4] is described as follows: PSAC antagonists in infected red cells, primary screen, cell-based, P. falciparum Indochina, OD700, 2 h (AID 1155).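 Also: lysis reports solute entry through the parasite surface anion channel PSAC; channel blockers reduce lysis of infected cells.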 To be noted: P. falciparum Indochina infected erythrocytes, osmotic lysis OD700; higher = more signal, called active from +8 up or from −8 down.
A short description of experiment [5]: osmotic lysis modulators in infected erythrocytes, primary screen, PSAC antagonist project, cell-based, P. falciparum Indochina, OD700, 3 h (AID 1156). To be noted: higher = more signal, called active from +8 up or from −8 down.
Experiment [6] is described as follows: PSAC antagonists in infected red cells, primary screen, cell-based, P. falciparum Indochina, OD700, 18 h (AID 1157). Particulars: P. falciparum Indochina infected erythrocytes, osmotic lysis OD700, 18 h; higher = more signal, called active from +8 up or from −8 down.
Experiment [7] can be described thus: modulators of S6 phosphorylation in cells, primary screen, cell-based, A549, cytoblot, luminescence, serum-stimulated (AID 1158).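 Also: serum-stimulated A549 lung adenocarcinoma cells; signal is phosphorylated S6 detected by cytoblot immunostaining with HRP secondary.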 To be noted: A549 phospho-S6 cytoblot, 5 h, higher = more signal.
Experiment [8] concerns the target NADPH oxidase 2 (Homo sapiens) (UniProt P04839). The experiment can be described thus: NOX2-dependent H2O2 signal modulators, primary screen, NOX inhibitor project, cell-based, HEK293-NOX2, PMA-stimulated, Amplex Red fluorescence (AID 1159). Also: test concentration not given here. To be noted: 45 min, higher = more signal, called active from +8 up or from −8 down.
The target in experiment [9] is NADPH oxidase 4 (Homo sapiens) (UniProt Q9NPH5). Kind of experiment: NOX4-dependent H2O2 signal modulators, primary screen, NOX inhibitor project, cell-based, HEK293-NOX4, tetracycline-induced, Amplex Red fluorescence (AID 1160). To be noted: 45 min, higher = more signal, called active from +8 up or from −8 down.
NADPH oxidase 4 (Homo sapiens), sequence (Q9NPH5 whole entry, looked up): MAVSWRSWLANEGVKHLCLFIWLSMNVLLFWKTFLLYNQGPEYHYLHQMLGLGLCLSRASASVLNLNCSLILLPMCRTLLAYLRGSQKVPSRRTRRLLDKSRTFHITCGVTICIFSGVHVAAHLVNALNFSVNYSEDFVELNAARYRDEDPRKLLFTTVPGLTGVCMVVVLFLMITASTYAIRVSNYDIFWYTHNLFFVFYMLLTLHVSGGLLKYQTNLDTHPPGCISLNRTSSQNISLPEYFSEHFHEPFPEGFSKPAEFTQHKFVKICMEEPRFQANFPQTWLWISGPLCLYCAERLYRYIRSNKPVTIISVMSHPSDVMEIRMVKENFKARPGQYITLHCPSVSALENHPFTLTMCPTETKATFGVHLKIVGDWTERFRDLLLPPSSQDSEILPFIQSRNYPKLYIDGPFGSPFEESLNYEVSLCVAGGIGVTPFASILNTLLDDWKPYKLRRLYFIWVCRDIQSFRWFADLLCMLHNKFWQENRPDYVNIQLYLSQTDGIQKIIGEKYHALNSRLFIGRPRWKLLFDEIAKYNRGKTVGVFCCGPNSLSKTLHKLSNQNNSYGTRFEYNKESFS
In experiment [10] the target is NADPH oxidase 5 (Homo sapiens) (UniProt Q96PH1). The experiment can be described thus: NOX5-dependent H2O2 signal modulators, primary screen, NOX inhibitor project, cell-based, HEK293-NOX5, Amplex Red fluorescence (AID 1161). To be noted: HEK293-NOX5, ionomycin, 45 min, higher = more signal.
NADPH oxidase 5 (Homo sapiens), sequence (Q96PH1 whole entry, looked up): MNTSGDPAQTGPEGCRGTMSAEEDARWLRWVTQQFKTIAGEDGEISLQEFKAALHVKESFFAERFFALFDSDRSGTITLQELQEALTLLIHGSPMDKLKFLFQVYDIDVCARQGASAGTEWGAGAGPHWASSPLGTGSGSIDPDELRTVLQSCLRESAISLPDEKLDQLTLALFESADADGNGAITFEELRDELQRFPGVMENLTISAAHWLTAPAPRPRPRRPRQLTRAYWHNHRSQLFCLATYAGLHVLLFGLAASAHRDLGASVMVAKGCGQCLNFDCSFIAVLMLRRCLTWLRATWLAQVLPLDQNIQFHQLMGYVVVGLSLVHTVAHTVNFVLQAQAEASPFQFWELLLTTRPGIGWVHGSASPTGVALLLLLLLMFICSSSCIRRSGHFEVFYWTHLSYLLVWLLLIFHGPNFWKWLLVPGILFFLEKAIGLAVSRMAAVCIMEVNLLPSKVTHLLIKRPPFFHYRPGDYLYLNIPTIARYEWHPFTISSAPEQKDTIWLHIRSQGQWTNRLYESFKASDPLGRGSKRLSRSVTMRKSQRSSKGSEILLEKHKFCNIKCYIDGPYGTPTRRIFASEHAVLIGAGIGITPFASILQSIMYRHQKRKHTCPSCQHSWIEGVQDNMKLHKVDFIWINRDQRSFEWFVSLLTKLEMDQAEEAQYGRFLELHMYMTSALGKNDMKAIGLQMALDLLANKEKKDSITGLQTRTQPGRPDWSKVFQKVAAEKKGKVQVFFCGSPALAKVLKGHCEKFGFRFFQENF

NADPH oxidase 2 (Homo sapiens), sequence (P04839 whole entry, looked up): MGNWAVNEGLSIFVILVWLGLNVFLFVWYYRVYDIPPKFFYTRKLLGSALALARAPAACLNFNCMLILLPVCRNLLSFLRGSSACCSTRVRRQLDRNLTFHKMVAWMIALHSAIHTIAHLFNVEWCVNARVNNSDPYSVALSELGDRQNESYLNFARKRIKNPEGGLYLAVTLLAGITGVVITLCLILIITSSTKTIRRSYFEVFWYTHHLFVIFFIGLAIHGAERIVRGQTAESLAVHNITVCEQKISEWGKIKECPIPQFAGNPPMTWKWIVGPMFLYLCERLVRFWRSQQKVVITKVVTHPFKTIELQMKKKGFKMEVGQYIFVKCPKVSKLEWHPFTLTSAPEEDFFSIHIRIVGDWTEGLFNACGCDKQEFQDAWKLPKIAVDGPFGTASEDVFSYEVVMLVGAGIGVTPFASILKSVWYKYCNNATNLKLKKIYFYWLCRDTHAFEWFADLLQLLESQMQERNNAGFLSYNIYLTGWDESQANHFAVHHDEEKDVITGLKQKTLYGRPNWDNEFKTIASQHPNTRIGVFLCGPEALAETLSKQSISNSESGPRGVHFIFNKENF

For `C=CCN(C(=O)C1N(CCOCCO)C(=O)C2C(C(=O)O)C3C=CC21O3)c1ccc(OC)cc1` (stereo not given), the z-score in experiment [1] was 0.168 (inactive) and 0.839 (inactive); in experiment [3] it was -0.586 (inactive) and -1.15 (inactive); in [4] it was 0.0933 (inactive) and -0.0778 (inactive); in experiment [5], -1.1 (inactive) and -0.285 (inactive); in experiment [6], -0.0612 (inactive) and -0.161 (inactive); in experiment [7] it was 1.4 and -0.338. The z-score is 0.073 (inactive) and 0.856 (inactive) in experiment [8]; -0.509 (inactive) and -0.782 (inactive) in experiment [9]; 0.624 and -0.275 in experiment [10]. For the same compound, in [2], the composite z-score is -0.262 and -0.243.
Turning to `Cc1cc2c(nc1C)CCCN2CC(O)CN1CCCc2nc(-c3ccc(Br)cc3)ccc21` (stereo not given), the z-score is -0.402 (inactive) and -0.327 (inactive) in experiment [1]; 12.1 (active) and 8.25 (active) in experiment [3]; 1.55 (inactive) and 0.974 (inactive) in [4]; 1.59 (inactive) and 1.02 (inactive) in experiment [5]; 0.739 (inactive) and 0.394 (inactive) in experiment [6]; 0.0832 and -0.44 in experiment [7]. Besides, the z-score was 1.74 (inactive) and 1.1 (inactive) in experiment [8]; -1.98 (inactive) and -1.54 (inactive) in [9]; -2.82 and -2.56 in [10]. Also, in [2], the composite z-score was 0.585 and 0.584.
For `C=CCN(CCCC)C(=O)C1N(CCOCCO)C(=O)C2C(C(=O)O)C3C=CC21O3` (stereo not given), the z-score in [1] was 0.151 (inactive) and -0.207 (inactive); in experiment [3] it was 0.461 (inactive) and -0.326 (inactive); in experiment [4], 0.703 (inactive) and 0.124 (inactive); in experiment [5], -0.668 (inactive) and -0.506 (inactive); in [6] it was 0.0875 (inactive) and 0.111 (inactive); in experiment [7] it was -0.0621 and 0.53. The z-score in [8] is 0.502 (inactive) and 0.676 (inactive); in experiment [9] it was -1.77 (inactive) and -2.02 (inactive); in [10], -0.512 and 0.152. The composite z-score in [2] was -0.191 and -0.454.
Regarding `COC(=O)C1=C(C)N(Cc2ccccc2)C2=C(C(C)=O)C[C@@](O)(C(=O)OC)C(=O)N2[C@@H]1c1ccccc1`, the z-score is 0.125 (inactive) and -0.635 (inactive) in [1]; 0.0793 (inactive) and -0.0501 (inactive) in experiment [3]; -1.13 (inactive) and -0.742 (inactive) in experiment [4]; 0.0531 (inactive) and -0.0986 (inactive) in experiment [5]; -1.62 (inactive) and -0.838 (inactive) in experiment [6]; 0.268 and 2.46 in experiment [7]. Also, the z-score is 0.627 (inactive) and 0.462 (inactive) in experiment [8]; 0.993 (inactive) and 0.524 (inactive) in [9]; 1 and 1.04 in experiment [10]. Also, the composite z-score in experiment [2] was -0.147 and 0.0732.
Consider `O=C(NN=C1C[C@@H](O)[C@@H](O)[C@@H]2[C@@H]3C(=O)N(Cc4ccc5c(c4)OCO5)C(=O)[C@@H]3CC[C@H]12)OCc1ccccc1`, for which the z-score in experiment [1] was 1.2 (inactive); in experiment [3] it was 37 (active); in experiment [4], 14.8 (active); in experiment [5], 0.833 (inactive); in [6], 1.24 (inactive); in [7], -0.241. Also, the z-score was -1.32 (inactive) in experiment [8], 0.0354 (inactive) in experiment [9] and 0.664 in experiment [10]. In experiment [2], this compound registered a composite z-score of 0.126.
`C=CCN(CCCC)C(=O)C(c1cccs1)N(CCOCCO)C(=O)/C=C\C(=O)O` (stereo not given): the z-score in [1] was 1.59 (inactive) and 1.84 (inactive); in [3], -0.0592 (inactive) and -0.28 (inactive); in experiment [4] it was -0.832 (inactive) and -0.75 (inactive); in experiment [5], -0.114 (inactive) and 0.0221 (inactive); in [6], -1.22 (inactive) and -1.27 (inactive); in [7], 1.05 and 1.65. The z-score in experiment [8] was 0.0943 (inactive) and 0.209 (inactive); in experiment [9], -0.73 (inactive) and -0.71 (inactive); in [10], 0.465 and -0.0314. In addition, the composite z-score in experiment [2] is -0.275 and -0.127.
Take `CO[C@@H]1COC(=O)CC=C[C@H](C)[C@@H](NS(=O)(=O)c2ccc(C)cc2)COC(=O)CC=C[C@@H]1C`: the z-score was 0.578 (inactive) and 0.567 (inactive) in experiment [1]; 0.614 (inactive) and 0.595 (inactive) in [3]; 0.281 (inactive) and -0.12 (inactive) in experiment [4]; -0.153 (inactive) and 0.571 (inactive) in experiment [5]; 0.401 (inactive) and 0.367 (inactive) in [6]; -0.3 and -0.484 in experiment [7]. Moreover, the z-score in experiment [8] was 0.0381 (inactive) and 0.541 (inactive); in [9], 0.724 (inactive) and 0.493 (inactive); in experiment [10], 0.423 and 0.277. Further, the composite z-score in experiment [2] was -0.186 and 0.0492.
For the compound `CC(CO)N1C(=O)[C@@H]2C3C(=O)OCCC=C[C@H]3OC23C=CCN(C(C)(C)C)C(=O)[C@@H]13` (stereo not given in full), the z-score in experiment [1] is -0.745 (inactive) and -0.506 (inactive); in experiment [3] it was 0.901 (inactive) and 1.86 (inactive); in experiment [4], -0.27 (inactive) and 0.449 (inactive); in experiment [5] it was 1.02 (inactive) and 0.409 (inactive); in experiment [6], 0.406 (inactive) and 0.112 (inactive); in experiment [7] it was 1.11 and -0.113. Also, the z-score was 0.793 (inactive) and 1.49 (inactive) in [8]; 0.0644 (inactive) and 0.425 (inactive) in [9]; 1.96 and 2.84 in [10]. For the same compound, the composite z-score in [2] was -0.224 and 0.227.
